Assay outcomes deposited in PubChem by National Center for Advancing Translational Sciences (NCATS).
Most compounds without a hit are left out; they make up all but 7.5% or so of the library.
Rab9 prom act: qHTS Assay for Rab9 Promoter Activators; Potency, µM (series often up to 9.22 µM), inactives show at the highest dose activation, negative = inhibition, actives largely listed as activators; Huh7 Rab9 promoter-luciferase reporter, luminescence, 24 h; 320,000 tested, 2.8% active; also: % of control where 0% means no effect; nearly all actives have a fitted effect of over 60% in size
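Huh7 cells stably carrying a Rab9 promoter-luciferase reporter, 1500 cells per well in OP-MEM I with 10% FBS, treated with compound 24 hours at 37C. Luciferase activity read by luminescence after 10 minutes with Amplite reagent.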
ELG1 genotox: qHTS screen for small molecules that induce genotoxicity in human embryonic kidney (HEK293T) cells expressing luciferase-tagged ELG1; HEK293T ELG1-luciferase reporter, luminescence, 16 h; Potency, µM (doses to about 46 µM), without a hit: at the highest dose activity change, positive = activation, actives largely listed as activators; 330,000 tested, 1.3% active; AID 504466, 2011; also: % of control where 0% means no effect; nearly all actives have a fitted effect of over 60% in size
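Step 1: seed 2,000 HEK293T ELG1-luciferase cells per well. Step 2: add compound or DMSO, incubate 16 hr at 37 °C. Step 3: ONE-Glo, 30 min at room temperature, read luminescence.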
FLuc counter: qHTS profiling assay for firefly luciferase inhibitor/activator using purifed enzyme and Km concentrations of substrates (counterscreen for miR-21 project) | purified FLuc, Km substrates, luminescence inhibition | Potency, µM (highest dose often 57.5 µM), without a hit: at the top dose activity change, negative = inhibition, hits mostly inhibitors | 360,000 tested, 6.9% active | AID 588342, 2011;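 also: plate controls were vehicle for no effect and reference inhibitor for full effect; nearly all actives have a fitted effect of over 55% in size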
Target sequence (P08659 whole entry, looked up): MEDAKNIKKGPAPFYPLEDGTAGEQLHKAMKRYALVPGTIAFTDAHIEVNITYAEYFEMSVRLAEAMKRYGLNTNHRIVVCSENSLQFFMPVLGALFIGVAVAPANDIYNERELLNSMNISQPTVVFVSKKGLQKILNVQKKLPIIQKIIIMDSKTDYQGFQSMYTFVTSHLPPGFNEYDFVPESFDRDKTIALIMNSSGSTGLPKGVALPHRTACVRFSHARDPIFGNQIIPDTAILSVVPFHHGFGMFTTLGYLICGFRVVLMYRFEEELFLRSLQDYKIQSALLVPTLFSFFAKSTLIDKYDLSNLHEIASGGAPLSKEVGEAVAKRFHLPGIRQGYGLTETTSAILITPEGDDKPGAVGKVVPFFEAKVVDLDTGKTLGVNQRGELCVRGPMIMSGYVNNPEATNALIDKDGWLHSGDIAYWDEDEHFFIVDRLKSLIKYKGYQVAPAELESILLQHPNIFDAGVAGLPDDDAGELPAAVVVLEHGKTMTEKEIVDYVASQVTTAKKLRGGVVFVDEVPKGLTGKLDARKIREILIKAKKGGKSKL
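Purified P. pyralis luciferase (10nM final) with 10uM D-luciferin and 10uM ATP (Km levels) in 50mM Tris acetate pH 7.5, 10mM Mg acetate, 0.01% Tween-20, 0.05% BSA; qHTS 6-point titration, ~60 µM downward; luminescence read.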
NPC1 promoter act: qHTS Assay for NPC1 Promoter Activators | Huh7 NPC1 promoter luciferase reporter, 24 h | Potency, µM (series often up to 9.22 µM), for the others: top-dose activation, usual class: activators | AID 485313, 2010 | 320,000 tested, 2.4% active; also: % of control where 0% means no effect; nearly all actives have a fitted effect of over 60% in size
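Luminescence read-out of NPC1 promoter-driven luciferase in stably transfected Huh7 cells; compounds delivered in DMSO and left 24 h at 37C, 5% CO2, qHTS titration format.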
SMN2 splice up: qHTS Assay for Enhancers of SMN2 Splice Variant Expression; HEK293 SMN2-luciferase splicing reporter, luminescence, 30-36 h; 210,000 tested, 2.8% active; Potency, µM (titrated, usually from 46.1 µM), inactives show at the highest dose activity change, positive = activation, usual class: activators; AID 1458, 2008; also: % of control where 0% means no effect; nearly all actives have a fitted effect of over 55% in size
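qHTS luciferase splicing reporter: luminescence rises when SMN2 exon 7 is included in transfected HEK293 cells. Compound exposure lasted 30-36 h at 37C, with 4.5 mM final sodium butyrate as control, followed by a ONE-Glo read.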
Numbers without * were called inactive; ? = inconclusive; / = not tested or not shown; [ ] = remark or other dose. Calls follow the shape of the dose curve; as a rule, active = well fitted curve in the direction sought with a large enough effect; inconclusive = small, poorly fitted or top-dose-only effect, or another doubt; inactive = no such curve, though single readings can be large; an effect the other way counts as inactive or inconclusive. Potency is read from the fitted curve at half-maximal effect.

SMILES	Rab9 prom act	ELG1 genotox	FLuc counter	NPC1 promoter act	SMN2 splice up
COCCNC(=O)CN1CCCCCC1	0%	-2%	-16%	5%	7%
Cc1ccc(NC(=O)c2ccc(OC(=O)CCN3C(=O)c4ccccc4C3=O)cc2)cc1	1.8µM*	?	-19%	3.2µM*	14µM*
Cc1cccc2c(N=NC(=O)c3ccc(NS(=O)(=O)c4cccs4)cc3)c(O)[nH]c12	?	14%	0.43µM*	?	/
Nc1ccc(Nc2nc(-c3cc4ccccc4oc3=O)cs2)cc1	?	?	2.4µM*	?	?
COCCNC(=O)C1CCC(CNS(=O)(=O)c2ccc(F)cc2)CC1 (configuration not stated)	1%	-1%	1%	?	/
O=C(N/N=C/c1ccncc1)c1cccc(N/N=C/c2ccncc2)c1	?	-2%	11µM*	3.5µM*	?
O=C(c1cc(-c2ccncc2)nc2ccc(Cl)cc12)N1CCN(Cc2ccc3c(c2)OCO3)CC1	-9%	-18%	?	-1%	-7%
N#Cc1cc2cc3c(cc2nc1N1CCCCC1)OCCO3	6.3µM*	?	4.3µM*	?	13µM*
CCN1C(=O)/C(=C/c2cnn(C)c2C)SC1=S	-4%	-1%	-9%	0%	21%
CCOc1ccc2nc(SCC(=O)NC3CC3)sc2c1	?	-8%	5%	?	/
CCOc1ccccc1NC(=O)Nc1cccc(C(C)=O)c1	7%	14%	24µM*	-2%	-1%
Clc1ccc2nc(-c3ccc4c(c3)OCO4)cn2c1	0.13µM*	?	0.12µM*	0.32µM*	/
CC1SC(c2cccc(Cl)c2)NC1=O (configuration not stated)	13%	-4%	0%	10%	20%
O=[N+]([O-])c1ccc(N2CCN(S(=O)(=O)c3ccc(Cl)cc3)CC2)cc1NCC1CCCO1 (configuration not stated)	-2%	-3%	-1%	-3%	-12%
Cc1c(C)c(C)c(S(=O)(=O)N2CCSCC2)c(C)c1C	-2%	-5%	3%	-3%	/
CSc1ccccc1OCc1cc(C(=O)N(C)Cc2ccncn2)no1	2µM*	16µM*	15µM*	2µM*	/
COC(=O)c1c(NC(=O)c2cccc(S(=O)(=O)N3CCN(C)CC3)c2)sc(C)c1C	-2%	-20%	1%	1%	/
COc1ccccc1C(=O)COC(=O)/C=C/c1ccccc1	26%	20%	13µM*	26%	/
O=C(CN1C(=O)CCC1=O)Nc1nc(-c2nc3ccccc3s2)cs1	2.8µM*	?	11µM*	?	13µM*
COc1ccc(OC)c(N/C(C)=C/C(=O)c2ccccc2)c1	3.5µM*	?	0.85µM*	4µM*	188%
O=C(Nc1ccc(Cl)cc1Cl)c1ccc2ncsc2c1	2.2µM*	?	2.7µM*	2.2µM*	/
Cc1ccc(-c2csc(=S)[nH]2)cc1	?	?	?	3.2µM*	/
O=C(CCN1C(=O)/C(=C/c2ccccc2F)SC1=S)Nc1ccccn1	0%	0%	-11%	-1%	/
Cc1ccc(-c2cc(C(=O)NN3CCOCC3)c3cc(Br)ccc3n2)o1	-5%	-6%	?	-4%	10%
Cc1ccc(NC(=O)CCCNC(=O)c2ccc(Cl)cc2)c(O)c1	15%	?	?	2%	/
SMILES	Rab9 prom act	ELG1 genotox	FLuc counter	NPC1 promoter act	SMN2 splice up
CCOc1cc(/C=C2\C(=N)N3N=C(S(=O)(=O)CC)SC3=NC2=O)ccc1OC(=O)c1ccco1	-2%	9%	-12%	2%	/
CCSc1ccc(/C(N)=N/OC(=O)c2cccs2)cn1	?	13µM*	6µM*	?	/
Cc1ccc(-c2nc(-c3ccncc3)no2)c(Cl)c1	?	0.46µM*	0.48µM*	0.63µM*	/
COc1ccc(NC(=O)c2cccs2)c([N+](=O)[O-])c1	4µM*	?	?	?	20%
Cc1ccccc1N1C(=O)C(Oc2ccc(Cl)cc2)C1CNCCCOC(C)C (configuration not stated)	2%	-9%	-1%	0%	-12%
O=C(CSc1ccc(-c2cccs2)nn1)Nc1cccc(F)c1	/	/	24µM*	/	/
Cc1ccc(CNC(=O)C2CCN(S(=O)(=O)c3c(C)noc3/C=C/c3c(C)cc(C)cc3C)CC2)cc1	/	/	3%	/	/
Cc1cc(/C=C2/C(=N)N3C(c4ccccc4)=CSC3=NC2=O)c(C)n1-c1ccccc1	12%	-1%	2.4µM*	16%	6%
COc1ccc(NC(=S)NCc2ccccc2Cl)c(OC)c1	-7%	-4%	-15%	-1%	/
CN(C)c1ccc(/C=C(/NC(=O)c2ccccc2)C(=O)N2CCCC2)cc1	-1%	-2%	17µM*	0%	/
CC(=O)Nc1ccc(NC(=O)c2cc(-c3cc(C)cc(C)c3O)n[nH]2)cc1	3%	-7%	3.4µM*	8%	/
CCc1c(C)sc(NC(=O)c2cc(C(C)C)on2)c1C#N	-3%	6%	?	10%	3%
CCCC(=O)Nc1cccc(-c2nc3ccccc3c(=O)o2)c1	17%	-4%	1.3µM*	1%	/
CSc1nnc(-c2cc3c(s2)-c2ccccc2CC3)o1	?	?	4.8µM*	12%	18µM*
Oc1c(Br)cc(/C=N/Nc2nncc3ccccc23)cc1Br	29%	12%	9.5µM*	?	/
CC(/C=N\NC(=O)c1cc(C)oc1C)=C\c1ccccc1	2.5µM*	?	2.1µM*	?	?
CCn1c(-c2cccc(Br)c2)n[nH]c1=S	2%	-3%	0%	1%	-8%
COC(=O)c1ccccc1NC(=O)c1cc(-c2cccs2)on1	2.2µM*	12%	-7%	24%	7%
O=C(CNC(=O)c1cccs1)N/N=C/c1ccc(Cl)cc1	2%	3%	?	-1%	/
CC(C)OC(=O)CN1C(=O)S/C(=C/c2ccc(N3CCCCC3)o2)C1=O	-3%	28%	21µM*	1%	-10%
CCCC[C@]12Cc3cc(C#N)ccc3C(O1)c1c(c3ccccc3oc1=O)O2	-4%[1.84 µM]	/	3%[11.5 µM]	3%[1.84 µM]	/
COc1ccccc1CN1CC(C(=O)N(CCO)Cc2cccs2)CCC1=O (configuration not stated)	2%[1.84 µM]	2%	-2%	3%	/
